Inconclusive results are not listed. The source made the active and inactive calls. Unless noted, the call rests on the fitted dose curve; in most records, active means well fitted curve in the direction sought with a large enough effect in the repeat runs; inconclusive means weak or mixed curves; inactive means no such curve, though single readings can be large; an effect the other way counts as inactive or inconclusive.
Key:
[1] = qHTS assay to identify small molecule agonists of the peroxisome proliferator-activated receptor delta (PPARd) signaling pathway - cell viability counter screen (AID 743211); further: nearly all actives have a fitted effect of over 55% in size
How it was run: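 Luminescent ATP viability assay (CellTiter-Glo, 30 min RT) in UAS-bla HEK293H cells carrying the PPAR delta reporter construct, 3000 cells/well, after a 17 h compound treatment at 37 C.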

[2] = qHTS assay to identify small molecule antagonists of the farnesoid-X-receptor (FXR) signaling pathway - cell viability counter screen (AID 743221; active means well fitted cell-killing curve with a large enough effect in the repeat runs, not every such curve was filed as active; further: nearly all actives have a fitted effect of over 50% in size)
How it was run: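 In GeneBLAzer FXR-UAS-bla HEK 293T cells stimulated with 50 uM chenodeoxycholic acid (final), compounds acted for 16 h at 37 C. Viability was assessed afterwards by CellTiter-Glo luminescence.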

[3] = molecular target: Vitamin D3 receptor (Homo sapiens) (UniProt P11473); assay: qHTS assay to identify small molecule agonists of the vitamin D receptor (VDR) signaling pathway (AID 743222; calls by dose curve)
Sequence of Vitamin D3 receptor (Homo sapiens) (P11473 whole entry, looked up): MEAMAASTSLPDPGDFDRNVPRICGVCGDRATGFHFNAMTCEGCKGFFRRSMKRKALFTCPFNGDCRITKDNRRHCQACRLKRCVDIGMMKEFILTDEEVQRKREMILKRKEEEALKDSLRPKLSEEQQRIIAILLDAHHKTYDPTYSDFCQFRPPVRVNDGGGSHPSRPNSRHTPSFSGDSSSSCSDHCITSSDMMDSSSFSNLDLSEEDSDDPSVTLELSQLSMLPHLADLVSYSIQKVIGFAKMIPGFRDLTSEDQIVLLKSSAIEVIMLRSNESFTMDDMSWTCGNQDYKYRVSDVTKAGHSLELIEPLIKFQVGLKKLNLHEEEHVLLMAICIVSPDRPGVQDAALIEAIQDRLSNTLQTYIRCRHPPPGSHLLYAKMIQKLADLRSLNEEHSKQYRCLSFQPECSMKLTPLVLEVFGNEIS
How it was run: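 VDR-bla cells were seeded, left 4 h, treated with compounds in DMSO for 16 h, incubated 2 h at RT with B/G FRET substrate, and read for fluorescence.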

[4] = molecular target: Vitamin D3 receptor (Homo sapiens) (UniProt P11473); assay: qHTS assay to identify small molecule antagonists of the vitamin D receptor (VDR) signaling pathway (AID 743223; active means well fitted inhibition curve with a large enough effect in the signal ratio in the repeat runs, not every such curve was filed as active; the % refers to the signal ratio)
How it was run: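 Agonist 1alpha,25-dihydroxyvitamin D3 (3 nM in well) was added with each compound to VDR-bla cells preincubated 4 h. Cells stood 16 h at 37C, then FRET substrate 2 h at room temperature; fluorescence intensity recorded.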

[5] = qHTS assay to identify small molecule agonists of the vitamin D receptor (VDR) signaling pathway - cell viability counter screen (AID 743224); further: series mostly up to about 63 µM; nearly all actives have a fitted effect of over 50% in size
How it was run: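 Here cell health was gauged by luminescent ATP detection (CellTiter-Glo, 30 min RT) in VDR-bla cells that had been incubated with test compounds for 16 h at 37C and 5% CO2.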

[6] = qHTS assay to identify small molecule antagonists of the vitamin D receptor (VDR) signaling pathway - cell viability counter screen (AID 743225); further: nearly all actives have a fitted effect of over 50% in size
How it was run: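 Luminescent cell viability (CellTiter-Glo) in VDR-bla HEK 293T cells after 16 h compound exposure at 37C in the presence of 3 nM final 1-alpha,25-dihydroxy vitamin D3.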

[7] = qHTS assay to identify small molecule agonists of the NFkB signaling pathway - cell viability counter screen (AID 1159515; calls by dose curve; further: series mostly up to about 61 µM; nearly all actives have a fitted effect of over 55% in size)
How it was run: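 5 hr compound treatment of NFkB-bla ME-180 cells (2,000/well, seeded overnight beforehand), followed by reporter substrate for 1.5 hr. CellTiter-Glo added afterward; luminescence after 30 min RT.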

[8] = qHTS assay to identify small molecule agonists of the endoplasmic reticulum stress response signaling pathway (AID 1159516; active means well fitted activation curve with a large enough effect in the signal ratio in the repeat runs, not every such curve was filed as active; the % refers to the signal ratio)
How it was run: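 Reporter HeLa cells (ESRE-beta-lactamase) underwent 5 hr compound incubation at 37 C and 5% CO2 in quantitative HTS format. Detection followed 2 hr of FRET substrate loading at room temperature.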

[9] = qHTS assay to identify small molecule agonists of the endoplasmic reticulum stress response signaling pathway - cell viability counter screen (AID 1159517; calls by dose curve;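 further: HeLa cells carrying an ER stress response element beta-lactamase reporter; series mostly up to about 61 µM; nearly all actives have a fitted effect of over 50% in size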)
How it was run: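 CellTiter-Glo was added to wells already read for beta-lactamase FRET, and luminescence was recorded 30 min later. Cells: ESRE-bla HeLa, 1,500 per well, compound exposure 5 hr at 37 C.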

[10] = qHTS assay to identify small molecule antagonists of the retinoid-related orphan receptor gamma (ROR-gamma) signaling pathway - cell viability counter screen (AID 1159520); further: nearly all actives have a fitted effect of over 50% in size
How it was run: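 Tet-on ROR gamma CHO cells (1,000/well) were plated 4 hr, given compounds in DMSO for 2 hr at 37 C, then induced with 1 uM final doxycycline for 16 hr. Viability was read as ATP by CellTiter-Glo luminescence after 30 min.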

[11] = molecular target: Nuclear receptor ROR-gamma (Homo sapiens) (UniProt P51449); assay: qHTS assay to identify small molecule antagonists of the retinoid-related orphan receptor gamma (ROR-gamma) signaling pathway (AID 1159521)
How it was run: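 CHO cells expressing RORγ under a TET-on promoter, luciferase under RORE control. Dox 1 uM final, 16 h; compounds added 2 h prior. Luminescence decrease measured.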

[12] = qHTS assay to identify small molecule agonists of the AP-1 signaling pathway - cell viability counter screen (AID 1159525; calls by dose curve; further: nearly all actives have a fitted effect of over 55% in size)
How it was run: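 ME-180 AP-1-bla, 2500 cells/well, Opti-MEM + 0.5% dialyzed FBS; overnight 37 °C; cpd 15-pt titration, 5 h 37 °C; CellTiter-Glo 30 min RT; luminescence read; normalised to TOAB and DMSO controls.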

[13] = qHTS assay to identify small molecule agonists of the AP-1 signaling pathway (AID 1159526; calls by dose curve)
[14] = molecular target: Retinoic acid receptor RXR-alpha (Homo sapiens) (UniProt P19793); assay: qHTS assay to identify small molecule agonists of the RXR signaling pathway (AID 1159527; calls by dose curve; further: nearly all actives have a fitted effect of over 35% in size)
Sequence of Retinoic acid receptor RXR-alpha (Homo sapiens) (P19793 whole entry, looked up): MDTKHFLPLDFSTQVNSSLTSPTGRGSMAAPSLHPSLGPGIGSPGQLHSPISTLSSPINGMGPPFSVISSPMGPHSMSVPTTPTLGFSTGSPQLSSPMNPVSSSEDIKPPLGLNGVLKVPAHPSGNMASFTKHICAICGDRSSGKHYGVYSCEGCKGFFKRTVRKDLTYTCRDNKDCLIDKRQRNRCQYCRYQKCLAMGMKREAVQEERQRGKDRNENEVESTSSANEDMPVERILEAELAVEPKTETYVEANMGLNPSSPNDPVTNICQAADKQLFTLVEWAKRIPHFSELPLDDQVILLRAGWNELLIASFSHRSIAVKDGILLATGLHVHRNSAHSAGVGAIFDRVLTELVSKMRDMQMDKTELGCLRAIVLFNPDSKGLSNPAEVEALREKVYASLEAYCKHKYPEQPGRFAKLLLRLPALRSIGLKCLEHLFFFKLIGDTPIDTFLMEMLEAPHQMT
How it was run: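 Beta-lactamase reporter assay, agonist format. Engineered HEK 293T line, charcoal-stripped FBS at 2%, overnight (16 hr) exposure, fluorescence at 460 and 530 nm after 405 nm excitation.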

[15] = molecular target: Peroxisome proliferator-activated receptor delta (Homo sapiens) (UniProt Q03181); assay: qHTS assay to identify small molecule agonists of the peroxisome proliferator-activated receptor delta (PPARd) signaling pathway (AID 743212; calls by dose curve)
Sequence of Peroxisome proliferator-activated receptor delta (Homo sapiens) (Q03181 whole entry, looked up): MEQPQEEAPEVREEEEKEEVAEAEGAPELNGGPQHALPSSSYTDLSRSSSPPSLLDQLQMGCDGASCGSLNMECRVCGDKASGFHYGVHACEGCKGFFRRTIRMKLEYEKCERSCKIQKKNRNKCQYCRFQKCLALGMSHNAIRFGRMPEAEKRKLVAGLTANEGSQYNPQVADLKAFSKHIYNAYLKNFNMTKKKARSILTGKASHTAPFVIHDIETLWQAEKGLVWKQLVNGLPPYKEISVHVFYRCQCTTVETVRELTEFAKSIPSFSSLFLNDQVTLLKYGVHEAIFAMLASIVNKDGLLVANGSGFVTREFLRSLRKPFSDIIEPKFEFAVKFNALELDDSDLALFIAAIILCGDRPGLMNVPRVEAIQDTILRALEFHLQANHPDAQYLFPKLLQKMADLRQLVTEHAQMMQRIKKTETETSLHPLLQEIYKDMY
How it was run: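 A PPARd-bla HEK293H line with beta-lactamase under an Upstream Activator Sequence is treated with compounds at 37 C. Substrate loading for 2 h at room temperature precedes the fluorescence measurement.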

[16] = qHTS assay to identify small molecule antagonists of the peroxisome proliferator-activated receptor delta (PPARd) signaling pathway - cell viability counter screen (AID 743213); further: nearly all actives have a fitted effect of over 50% in size
How it was run: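 Viability counter-screen, qHTS format: PPARd-bla HEK293H, L165041 300 nM final, 17 h compound exposure at 37 C, CellTiter-Glo luminescence after 30 min RT.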

[17] = molecular target: Peroxisome proliferator-activated receptor delta (Homo sapiens) (UniProt Q03181); assay: qHTS assay to identify small molecule antagonists of the peroxisome proliferator-activated receptor delta (PPARd) signaling pathway (AID 743215; active means well fitted inhibition curve with a large enough effect in the signal ratio in the repeat runs, not every such curve was filed as active; the % refers to the signal ratio;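 further: cells stimulated with agonist L165041 at 300 nM final during compound exposure; series mostly up to about 62 µM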)
How it was run: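 With L165041 present at 300 nM final, compounds were incubated 17 h at 37 C on PPARd UAS-bla HEK293H cells. A FRET-based beta-lactamase substrate was then applied for 2 h at room temperature and fluorescence intensity recorded.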

[18] = molecular target: Bile acid receptor (Homo sapiens) (UniProt Q96RI1); assay: qHTS assay to identify small molecule antagonists of the farnesoid-X-receptor (FXR) signaling pathway (AID 743217; active means well fitted inhibition curve with a large enough effect in the signal ratio in the repeat runs, not every such curve was filed as active; the % refers to the signal ratio)
Sequence of Bile acid receptor (Homo sapiens) (Q96RI1 whole entry, looked up): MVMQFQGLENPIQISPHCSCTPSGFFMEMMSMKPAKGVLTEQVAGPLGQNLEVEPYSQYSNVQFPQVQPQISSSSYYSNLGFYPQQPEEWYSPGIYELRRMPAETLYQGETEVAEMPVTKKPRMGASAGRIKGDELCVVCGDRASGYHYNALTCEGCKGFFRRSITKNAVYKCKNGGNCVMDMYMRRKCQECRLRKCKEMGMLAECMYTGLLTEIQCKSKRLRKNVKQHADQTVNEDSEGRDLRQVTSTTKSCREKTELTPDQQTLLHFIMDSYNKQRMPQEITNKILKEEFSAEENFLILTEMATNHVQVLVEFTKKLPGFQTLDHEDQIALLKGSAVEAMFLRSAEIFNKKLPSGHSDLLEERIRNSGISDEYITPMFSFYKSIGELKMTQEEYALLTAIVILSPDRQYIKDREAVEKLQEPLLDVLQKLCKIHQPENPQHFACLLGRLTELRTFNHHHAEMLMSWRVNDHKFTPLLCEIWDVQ
How it was run: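 In this cell-based antagonist screen, inhibition of CDCA-driven (50 uM final) UAS-beta-lactamase expression in HEK 293T cells was measured by FRET fluorescence following 16 h compound exposure at 37 °C.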

[19] = qHTS assay to identify small molecule agonists of the farnesoid-X-receptor (FXR) signaling pathway - cell viability counter screen (AID 743218); further: nearly all actives have a fitted effect of over 45% in size
How it was run: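 After 16 h at 37 C with test compounds, FXR-bla HEK 293T cells were given LiveBLAzer B/G substrate for 2 h at RT and then CellTiter-Glo; luminescence was taken after 30 min.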

[20] = molecular target: Bile acid receptor (Homo sapiens) (UniProt Q96RI1); assay: qHTS assay to identify small molecule agonists of the farnesoid-X-receptor (FXR) signaling pathway (AID 743220; active means well fitted activation curve with a large enough effect in the signal ratio in the repeat runs, not every such curve was filed as active; the % refers to the signal ratio)
How it was run: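 Beta-lactamase reporter under UAS control in GeneBLAzer FXR HEK 293T cells (5000/well) measured with LiveBLAzer FRET substrate after 2 h at room temperature. Compound exposure lasted 16 h at 37C.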

Measured: Potency

CSc1nc(NC(C)C)nc(NC(C)C)n1
inactive: [1] | [2] | [3] | [4] | [5] | [6] | [7] | [8] | [9] | [10] | [11] | [12] | [13] | [14]

CNC(=S)S
inactive: [1] | [15] | [16] | [17] | [2] | [3] | [4] | [5] | [6] | [7] | [8] | [9] | [10] | [11] | [12] | [13] | [14]

CS(=O)(=O)NC(=O)c1cc(Oc2ccc(C(F)(F)F)cc2Cl)ccc1[N+](=O)[O-]
inactive: [1] | [16] | [18] | [19] | [20] | [2] | [5] | [6] | [7] | [8] | [9] | [10] | [11] | [12] | [13] | [14]

CC1(C)Cc2cccc(O)c2O1
inactive: [1] | [16] | [19] | [2] | [3] | [4] | [5] | [6] | [7] | [8] | [9] | [10] | [11] | [12] | [13] | [14]

CCCCOC(=O)COC(=O)c1ccccc1C(=O)OCCCC
inactive: [1] | [15] | [17] | [19] | [2] | [5] | [6] | [7] | [8] | [9] | [10] | [11] | [12] | [13] | [14]

Oc1ccc(Cl)cc1Cl
inactive: [1] | [15] | [16] | [17] | [18] | [19] | [20] | [2] | [3] | [4] | [5] | [6] | [7] | [8] | [9] | [10] | [11] | [12] | [13] | [14]

Clc1ccc(C(Cl)(Cl)Cl)cc1
inactive: [1] | [18] | [20] | [2] | [5] | [6] | [7] | [8] | [9] | [10] | [11] | [12] | [13] | [14]

Cc1cc(Cl)ccc1N=CN(C)C
inactive: [1] | [15] | [16] | [17] | [2] | [4] | [5] | [6] | [7] | [8] | [9] | [10] | [11] | [12] | [13] | [14]

C=C(C)C#N
inactive: [1] | [15] | [17] | [18] | [19] | [20] | [2] | [4] | [5] | [6] | [7] | [8] | [9] | [10] | [11] | [12] | [13] | [14]

CCC/C=N/O
inactive: [1] | [18] | [19] | [20] | [2] | [4] | [5] | [6] | [7] | [8] | [9] | [10] | [11] | [12] | [13] | [14]

ClCC(Cl)CCl
inactive: [1] | [15] | [16] | [17] | [19] | [2] | [3] | [4] | [5] | [6] | [7] | [8] | [9] | [10] | [11] | [12] | [13] | [14]

ClC(Cl)(Cl)c1ccccc1
inactive: [1] | [15] | [16] | [17] | [18] | [19] | [20] | [2] | [3] | [4] | [5] | [6] | [7] | [8] | [9] | [10] | [11] | [12] | [13] | [14]

CCCCCCCCCCCCCl
inactive: [1] | [15] | [16] | [17] | [19] | [2] | [3] | [4] | [5] | [6] | [7] | [8] | [9] | [10] | [11] | [12] | [13] | [14]

ClCc1ccccn1
inactive: [1] | [15] | [16] | [17] | [2] | [4] | [5] | [6] | [7] | [8] | [9] | [10] | [11] | [12] | [13] | [14]

CC1CC(=O)O1 (centres undefined)
inactive: [1] | [15] | [16] | [17] | [18] | [19] | [20] | [2] | [3] | [4] | [5] | [6] | [7] | [8] | [9] | [10] | [11] | [12] | [13] | [14]

CCCCOCC1CO1 (centres undefined)
inactive: [1] | [15] | [16] | [17] | [18] | [19] | [20] | [2] | [3] | [4] | [5] | [6] | [7] | [8] | [9] | [10] | [11] | [12] | [13] | [14]

Reference: PubChem BioAssay (Tox21)
